Hits are enriched below; roughly 21% of the tested compounds scored in any of these assays.
CYP2C9 inh: blockers of cytochrome P450 2C9 activity – biochemical, luminescence, ADME assay, primary screen. P11712. CYP2C9 Supersomes, luciferin-H conversion. inhibition, % at 5 µM. 20% of 96,000 active. AID 777, 2007;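 active means blocking of liver enzyme CYP2C9 beyond about 50% at 5 µM, limit read from the data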
CYP2C9 act: human CYP2C9 activators, primary screen, biochemical, luminescence; 1.4% of 96,000 active; activation factor at 5 µM; recombinant CYP2C9, luciferin-H conversion; active compounds read high; factor 1 = untreated enzyme, 0 = blocked;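 active means activation factor of 2 or more for CYP2C9 at a 5 µM dose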;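 further: 0 = sulfaphenazole-blocked wells and 1 = vehicle-only wells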
MRP resist rev: reversal of MRP1-mediated doxorubicin resistance, primary screen, H69AR cells, doxorubicin co-treatment; H69AR cells + 2 uM doxorubicin, CellTiter-Glo, 72 h; differential viability (reversal), % at 10 µM; 0.04% of 85,000 active;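 active means viability drop by adding the cancer drug above about 55%, with treated viability meeting a 40% cutoff, limit read from the data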;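 further: viability without doxorubicin minus viability with 2 µM doxorubicin for each compound; larger differential means the compound sensitizes cells more to doxorubicin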
CYP2C19 act: human CYP2C19 activators, primary screen, biochemical, luminescence. Cytochrome P450 2C19 (Homo sapiens), P33261. recombinant CYP2C19, luciferin-H EGE luminescence; active compounds read high; 0 = fully inhibited enzyme, 1 = untreated enzyme. activation factor at 5 µM. 96,000 tested, under 10 active. AID 1025, 2008;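 active means activation factor of at least 2 at 5 µM in the primary screen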;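 further: 0 = wells with 2.5 mM tranylcypromine and 1 = vehicle-only wells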
Target sequence (P33261 whole entry, looked up): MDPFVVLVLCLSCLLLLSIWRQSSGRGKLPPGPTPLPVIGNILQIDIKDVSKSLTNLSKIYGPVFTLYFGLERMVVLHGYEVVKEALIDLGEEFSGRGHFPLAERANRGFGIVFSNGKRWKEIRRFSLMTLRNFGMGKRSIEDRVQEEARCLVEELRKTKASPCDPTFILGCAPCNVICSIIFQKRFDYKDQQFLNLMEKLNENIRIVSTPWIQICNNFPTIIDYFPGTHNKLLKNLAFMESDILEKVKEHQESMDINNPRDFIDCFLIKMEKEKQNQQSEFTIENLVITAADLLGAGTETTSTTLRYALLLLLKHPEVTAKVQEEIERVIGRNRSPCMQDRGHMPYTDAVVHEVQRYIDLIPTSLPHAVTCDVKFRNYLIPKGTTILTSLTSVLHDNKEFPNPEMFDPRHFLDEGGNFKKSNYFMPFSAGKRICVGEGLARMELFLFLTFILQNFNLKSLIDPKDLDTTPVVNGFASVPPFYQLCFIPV
MRP1 act: H69AR viability gain despite doxorubicin, primary screen, MRP-1 activator project, H69AR cells, CellTiter-Glo; viability rescue; viability increase, % at 10 µM; 0.61% of 140,000 active; AID 799, 2007;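 active means viability gain under doxorubicin at or above a set limit, the compound median plus 3 SD, cut at about 4.7% in these data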;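 further: MRP-1 overexpressing cells given doxorubicin 25 µM after compound pretreatment; 18-22 h compound pretreatment then 72 h with doxorubicin before readout; 0% = doxorubicin-only wells and 100% = vehicle-treated cells without doxorubicin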
CYP2C19 inhib: blockers of cytochrome P450 2C19 activity – biochemical, luminescence, ADME assay, primary screen | P33261 | CYP2C19 Supersomes, luciferin-H EGE luminescence, 30 min | inhibition, % at 5 µM | 21% of 96,000 active;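 active means CYP2C19 inhibition above a set limit at 5 µM in the primary screen, cut at about 50% in these data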;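 further: plate controls were negative control wells for no effect and 2.5 mM tranylcypromine positive control for full effect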
The depositor's hits bear a star; nt = not tested or not shown.

SMILES	CYP2C9 inh	CYP2C9 act	MRP resist rev	CYP2C19 act	MRP1 act	CYP2C19 inhib
COc1ccc(S(=O)(=O)Cc2ccc(C(=O)N3CCN(c4ncccn4)CC3)o2)cc1	nt	nt	6	nt	nt	nt
Cn1c(=O)cc(SCC(=O)NCCC2=CCCCC2)c2cc(Cl)ccc21	nt	nt	nt	nt	-1	nt
CCOC(=O)C1C(c2cccc(Cl)c2Cl)NC(=O)NC1(O)C(F)(F)F (stereo unspecified)	1	1	2	0.8	-3	21
C=CCn1cnc2scc(-c3ccc(C)cc3)c2c1=O	65*	0.3	16	0.1	-1	92*
CCCc1ccc(Oc2c(-c3ccc(O)c(C)c3O)n[nH]c2C)cc1	98*	0	-19	0	-3	100*
COc1cc(NC(=O)CSCc2cnn(-c3ccccc3)c2-n2cccc2)cc(OC)c1	nt	nt	-18	nt	-4	nt
Cc1cc(C(=O)OCC(=O)NCCC(C)C)c2ccccc2n1	-137	2.4*	5	0.8	0	21
CCn1c(SCc2nc3ccccc3[nH]2)nnc1-c1cnccn1	8	0.9	10	0.1	0	91*
Fc1ccc(-n2[nH]nnc2=S)cc1N1CCCC1	50*	0.5	1	1	-2	-2
COCCN1C(=O)C(CC(=O)Nc2ccc(C(C)=O)cc2)SC1=Nc1ccccc1 (stereo unspecified)	72*	0.3	nt	0.5	-1	54*
COc1ccccc1N1CCN(CC(=O)NCC2CCCO2)CC1 (stereo unspecified)	nt	nt	0	nt	-3	nt
Cc1ccc(-c2cc(C(=O)N3CCN(c4ncccn4)CC3)c3ccccc3n2)cc1	98*	0	-2	0.1	-5	94*
O=C(NC(Cc1ccccc1)c1nc2ccccc2[nH]1)C1CC(=O)N(c2ccc3c(c2)OCCO3)C1 (stereo unspecified)	-54	1.5	-41	0.2	-1	81*
CC(C)(Oc1ccc(Cl)cc1)C(=O)Nc1ccc2oc(-c3ccncc3)nc2c1	13	0.9	11	1.1	0	-10
COc1ccc(CCNc2cc(C)nc3c(-c4ccccc4)c(C)nn23)cc1OC	nt	nt	nt	nt	-3	nt
O=C(NNC1=C(C(=O)C(F)(F)F)CCC1)c1ccccc1O	85*	0.2	-9	0.7	2	26
Cc1ccccc1CSc1ccc(-c2ccc3c(c2)OCO3)nn1	nt	nt	nt	nt	4	nt
Cn1nc(C(F)(F)F)c(C#N)c1N1CCN(c2cccc(C(F)(F)F)c2)CC1	17	0.8	-13	0.9	-2	15
CCOc1ccc(S(=O)(=O)Nc2ccc(S(=O)(=O)N3CCCC3)cc2)cc1	94*	0.1	-18	0.2	-2	85*
COC(=O)C(O)(NC(=O)NC(C)=O)C(F)(F)F (stereo unspecified)	0	1	1	1	1	1
COc1ccc(OC)c(NC(=O)CSC2=C(C#N)C(c3ccco3)C3=C(CCCC3=O)N2)c1 (stereo unspecified)	86*	0.1	5	0.2	-4	84*
O=C(NCCN1CCOCC1)N1c2ccccc2Sc2ccccc21	-14	1.1	nt	0.9	-2	8
CN(C)Cc1cc(CCNC(=O)c2ccc(Cl)cc2)ccc1O	-6	1.1	0	1.1	0	-7
O=C(O)CSCC(=O)NCc1ccccc1	-11	1.1	5	1	0	2
COc1cc(C(=O)NC(=S)Nc2ccc3c(c2)C(=O)N(C)C3=O)cc(OC)c1OC	nt	nt	nt	nt	-3	nt
CCOC(=O)CSC1=C(C#N)C(c2ccc(OC)cc2)C2=C(CC(C)(C)CC2=O)N1 (stereo unspecified)	63*	0.4	29	0.3	-6	72*
O=C(CSc1nccn1-c1ccccc1)c1ccc(Cl)cc1	36	0.6	nt	0.3	1	74*
Cc1cc(C)c(S(=O)(=O)NCCCn2ccnc2)c(C)c1	nt	nt	nt	nt	-4	nt
Cc1ccc(NC(=O)CSc2ccccc2NC(=O)c2ccccc2Cl)cc1Cl	nt	nt	nt	nt	-3	nt

From PubChem BioAssay
